Most compounds without a hit are left out; they make up all but 6% or so of the library.
D1 agonist: agonists of human D1 dopamine receptor. P21728. HEK293 T-REx D1 cells, calcium flux, agonist mode. activation, % at 2 µM. actives 1% (n = 360,000). AID 504660; in the data active = activation above about 30%; also: 0% is about no effect
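Agonism was scored from calcium flux recorded over 180 s (1 read/s) after pintool compound addition, following a 10-cycle baseline. Cells were inducible force-coupled HEK293 TREx D1, plated overnight at 30 C and loaded with no-wash calcium dye.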
D1 antag: antagonists of human D1 dopamine receptor; P21728; HEK293 TREx D1 cells, calcium flux, dopamine EC80; hits give low values; activity change, negative = inhibition, % at 10 µM; actives 3.2% (n = 360,000); in the data active = activity change below about -30%; also: % is scaled to controls: 0 for no effect and ±100 for the full control effect
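Tetracycline-induced HEK293 T-REx cells with force-coupled D1 receptor were loaded with a no-wash calcium dye. Compound was added after a 10 s baseline and read kinetically for 180 s; EC80 dopamine was then added and calcium flux followed another 180 s.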
DRD3 antagonist: antagonists of human D3 dopamine receptor; D3R cells, DiscoveRx beta-arrestin luminescence, antagonist mode; hits give low values; max response, negative = inhibition, %; actives 2.5% (n = 360,000); in the data active = max response below about -50%; inconclusive = no clear call, values can overlap the other calls; also: % is scaled to controls: 0 for no effect and ±100 for the full control effect
Target sequence (P35462 whole entry, looked up): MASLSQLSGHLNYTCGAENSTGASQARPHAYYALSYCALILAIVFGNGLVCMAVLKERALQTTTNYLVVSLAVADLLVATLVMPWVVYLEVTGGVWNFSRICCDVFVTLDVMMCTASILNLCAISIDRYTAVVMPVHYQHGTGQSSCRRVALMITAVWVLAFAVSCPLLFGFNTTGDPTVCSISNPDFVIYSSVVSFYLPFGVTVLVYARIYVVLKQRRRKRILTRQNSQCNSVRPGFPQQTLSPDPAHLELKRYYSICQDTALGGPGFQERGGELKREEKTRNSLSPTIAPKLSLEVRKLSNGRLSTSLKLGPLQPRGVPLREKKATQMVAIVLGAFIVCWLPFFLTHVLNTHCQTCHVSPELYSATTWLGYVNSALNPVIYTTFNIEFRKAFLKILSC
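Cells plated overnight at 1500 cells/well, then exposed to library compounds with dopamine controls for 90 minutes at 37 degrees C. DiscoveRx reagent added for 30–60 minutes at room temperature; luminescence read, quantitative HTS format.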
D1 potentiator: human D1 dopamine receptor positive modulation | AID 504651 | HEK293 TREx D1 cells, calcium flux, dopamine EC20 potentiation | P21728 | actives 0.036% (n = 360,000) | potentiation, % at 10 µM; in the data active = potentiation above about 30%; also: 0% is about no effect
D3 ag: activates the human D3 dopamine receptor; max activation, %; D3R DiscoveRx beta-arrestin cells, luminescence, 90 min; actives 0.58% (n = 410,000); AID 652048; P35462; in the data active = max activation above about 30%; also: 0% is about no effect
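Agonist-mode cell screen: cells plated at 1500/well and incubated overnight at 37 °C, then exposed to library compounds for 90 min at 37 °C. Detection reagent was added for 30–60 min at room temperature, and luminescence was read.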
* marks the source's active call; other numbers are inactive results; ? = inconclusive; . = no result shown; ! = not confirmed by another sample.

SMILES	D1 agonist	D1 antag	DRD3 antagonist	D1 potentiator	D3 ag
CCCn1c(C(C)Nc2nc(-c3cccc(Br)c3)cs2)nc2ccccc21 (centres undefined)	1	14	14	1	31*
Cc1ccc(Cl)cc1N1CCN(C(=O)CCCn2c(=O)[nH]c3ccc(Br)cc3c2=O)CC1	-1	7	.	0	15
Cc1cccc(CNC(=O)Cc2ccc(NC(=O)N3CCCCc4ccccc43)cc2)c1	6	-6	.	-5	-4
O=S1(=O)N=C(N2CCN(Cc3ccc4c(c3)OCO4)CC2)c2ccccc21	4	-29	-81*	6	-18
CS(=O)(=O)c1ccc(-n2nnc3ccccc32)c([N+](=O)[O-])c1	1	-29	?	-2	-11
O=C(Nc1ccccc1N1CCCC1)c1ccc([N+](=O)[O-])o1	2	2	-14	0	-4
CCC1=Nc2cc(C(=O)NCCN3CCOCC3)ccc2Sc2ccc(Br)cc21	11	-36*	-6	-14	2
Cc1ccc(CNc2nc(-c3ccco3)nn2C(=O)c2ccccc2[N+](=O)[O-])cc1	7	-62*	.	-2	0
Cc1cccc(N2CCN(S(=O)(=O)c3ccc4c(c3)CCN4C(=O)CCC(=O)O)CC2)c1C	2	2	14	7	5
COc1cc2ccccc2cc1C(=O)Nc1ccc2oc(-c3ccc(F)cc3Cl)nc2c1	-2	4	.	1	4
N#Cc1c(NC(=O)CN2CCOCC2)oc(-c2ccccc2)c1-c1ccccc1	2	12	-59*	3	-3
CCCC[C@]12Cc3ccccc3C(O1)c1c(cc(-c3ccccc3)oc1=O)O2	12	-22	.	1	.
O=C(/C=C/c1cccs1)NC(=S)NNC(=O)c1ccccc1O	17	9	12	1	26
CNc1cc(C)nc(-n2nc(C)cc2C)n1	1	2	?	-6	5
COc1ccc(CN2CCN(C(=O)c3ccc(CNS(=O)(=O)c4ccc(C)cc4)cc3)CC2)c(OC)c1OC	7	-30*	34	-8	2
CCCOC(=O)C[N+](C)(C)CCOC1CC2CCC1(C)C2(C)C (centres undefined)	1	-8	-8	-2	-12
CCOC(=O)Cc1c(C)nc2cc(-c3ccc(C(C)(C)C)cc3)[nH]n2c1=O	1	-3	15	-3	11
Cc1cccc2sc(N(CCCN(C)C)C(=O)c3ccc(Cl)s3)nc12	37*!	-1	7	-3	-4
COc1ccc(CCCc2nnc(SCC(=O)Nc3ccc(F)cc3)o2)cc1C	1	-50*	.	-5	-6
CN(C)/N=C/c1ccc(Sc2ccccc2[N+](=O)[O-])o1	2	-33*	-8	-6	-8
Cc1ccc(C)c(S(=O)(=O)N2CCC3(CC2)OCCO3)c1	36*	10	2	-3	-7
COc1ccc(Cl)cc1C(=O)NNC(=O)COC(=O)CCN=C1NS(=O)(=O)c2ccccc21	3	6	-108*	-4	-65
O=C(CN1C(=O)C(c2ccc(F)cc2)=NC12CCCCCC2)Nc1ccccc1Cl	19	46	.	-1	-4
O=C(NNC(=O)c1ccc(NC(=O)c2ccccc2)cc1)Nc1ccccc1	9	-5	-4	-3	-2
CCCOc1ccc(C2C(=O)N(C3CCCCCC3)CC(=O)N2CCC2=CCCCC2)cc1OC (centres undefined)	-1	6	.	-1	-7
SMILES	D1 agonist	D1 antag	DRD3 antagonist	D1 potentiator	D3 ag
CC(=O)Oc1ccc(C2(c3ccc(OC(C)=O)cc3)Oc3ccccc3NC2=O)cc1	.	.	.	.	11
CCCCCCC#Cc1cncc(C(=O)NNC(=O)Nc2cc(Cl)cc(Cl)c2)c1	1	-7	25	-3	24
O=C(/C=C/c1ccc2c(c1)OCO2)Nc1cc(S(=O)(=O)N2CCOCC2)ccc1N1CCOCC1	2	-47*	-13	-4	0
Cn1cnc([N+](=O)[O-])c1Sc1ccc(C(C)(C)C)cc1	35*	-1	?	2	-11
CCOC(=O)N1CCN(C(=O)c2ccc3c(c2)N(C)C(=O)/C(=C\c2ccc(OCC)c(OC)c2)S3)CC1	3	-18	63	-10	46*
CCOC(=O)c1ccc(CN(Cc2ccc(OC)cc2)S(=O)(=O)c2cccc(C(F)(F)F)c2)cc1	12	-3	.	-1	-9
CN1CCN2c3ncccc3Cc3ccccc3[C@@H]2C1	4	-32*	-27	-11	-37
CCOC(=O)C1CCN(c2nc3c(S(=O)(=O)c4ccccc4)nnn3c3ccc(Cl)cc23)CC1	2	21	.	-5	-6
O=C(NC1CCCCC1)c1ccc(S(=O)(=O)N2CCCCC2)cc1	1	1	14	-3	-1
Cc1cc2c(s1)c1cnn(Cc3c(Cl)cccc3Cl)c(=O)c1n2C	-1	20	.	9	.
Cc1ccc(C)c(NC(=S)c2ccc3ccccc3n2)c1	4	21	9	0	-5
CC(=O)N1CCn2c3c(c4cc(C)ccc42)CCCC31 (centres undefined)	1	-15	9	-2	2
O=C(NCc1cccc(F)c1)c1ccccc1NC(=O)c1nsc2ccccc12	4	6	.	1	-16
COc1ccc(COc2ccccc2C(=O)NCc2ccccc2)cc1F	12	-37*	48	-3	17
COc1cccc(OCc2ccc(Cl)cc2)c1C#N	2	-51*	4	-6	0
O=c1[nH]c2ccccc2nc1/C=C/c1ccc(F)cc1	35*	-9	3	-5	5
COc1ccc(OC)c(NC(=O)CSc2cn(CC(=O)N3CCCCCC3)c3ccccc23)c1	1	-6	.	-3	-3
O=C(NC1=NCCS1)c1cc(-c2ccc(F)cc2)nc2ccccc12	-1	-37*	-9	-4	-5
Cc1ccc(C)c(NC(=O)CCS(=O)(=O)c2cccc3nsnc23)c1	1	8	.	-1	1
Cn1c(=O)n(C)c2cc(N3CCOCC3)c(NS(=O)(=O)c3ccc(Br)cc3)cc21	1	-12	.	6	1
O=C(NCCc1ccccc1)c1ccc(Cn2c(SCc3ccccc3F)nc3cccnc32)cc1	10	5	.	-1	-6
Cn1ccnc1SCC(=O)Nc1cccc(S(=O)(=O)N2CCCCCC2)c1	31*	2	1	-2	1
COc1ccc(CCC(=O)N2CCCc3ccccc32)cc1	-2	-37*	5	-2	0
CCOc1cccc(-c2nnc3sc(COc4ccccc4)nn23)c1	5	12	22	0	38*

High-throughput results: PubChem BioAssay, National Center for Advancing Translational Sciences (NCATS)
